Screening results as filed in PubChem BioAssay.
Ba CapD inh: CapD enzyme inhibition; 0.23% of 140,000 active; purified CapD enzyme, fluorescence intensity read-out; active compounds read low; z-score (concentration not given with the values); in the data active means z-score mostly below about -2.9, no sharp cut-off; inactive means mostly above about -1.9
* marks the source's active call; other numbers are inactive results; ! = not active in a repeat. The full list was thinned out, with hits kept by preference.

SMILES	Ba CapD inh
N#Cc1nccnc1N1CCN(C(=O)OCc2ccc3ccccc3c2)CC1	1
CSC(=CC(=O)c1ccc(F)cc1)SC	-2.9
COC(=O)C(=C/C=C/c1cccs1)C(=O)OC	-3.2
COc1ccc(N(C(=O)C(C)C)S(=O)(=O)c2cccs2)cc1	-7*
O=C(NN1S(=O)(=O)c2ccccc2S1(=O)=O)c1ccc(OCc2ccccc2Br)cc1	-0.18
CN(C)c1ccc(C=C(C#N)C#N)cc1	-0.06
Brc1ccc2ncnc(Nc3ccc(N4CCCC4)cc3)c2c1	-0.02
COc1cc(OC)c(Nc2nc3ccccc3n3cnnc23)cc1Cl	1.3
COc1cc(/C=c2\sc3nc4ccccc4n3c2=O)ccc1OCC(=O)Nc1cc(C)ccc1C	0.23
N#CC(=C1CCCCC1)c1nc2ccccc2s1	0.07
O=C1/C(=C/c2ccccc2C(F)(F)F)N2CCC1CC2	-0.36
CC(C)(C)OC(=O)C(Cc1c[nH]c2ccccc12)NC(=O)c1ccccc1COC(=O)c1ccccc1 (configuration not stated)	0.5
CCOC(=O)C(Nc1cccc(F)c1)c1ccccc1 (configuration not stated)	-0.47
O=C(Nc1ccccc1)C(C(F)(F)F)C(F)(F)F	-3.6*
O=C(O)c1cccc(N2CCCC2)c1	76
CCCCN(C)c1nnc(NC(=O)Nc2cccc(C)c2)s1	1.1
CCc1ccc2c(c1)C1C=CCC1C(c1ccc(C(=O)O)cc1)N2 (configuration not stated)	-1.1
O/N=C/c1c[nH]c2ccccc12	-0.78
CN1CCN(c2cc(N(C)CCO)c([N+](=O)[O-])c3nonc23)CC1	-4.2*
O=C(Cc1cccs1)N1CCN(CCc2ccccc2)CC1	-0.17
O=C(CC1CCCC1)OCCN1CCCC1=O	-1.2
CNc1nc(N2CCOCC2)nc(N(c2ccccc2)c2ccccc2)n1	0.13
CCC(C)N(Cc1cn(CC)c2ccccc12)C(=O)Nc1ccc(Cl)c(Cl)c1 (configuration not stated)	15
O=C(O)c1cc(=O)c2cc(Br)ccc2o1	0.56
CC(N)CCCC(C)(C)O (configuration not stated)	-4.1*!
SMILES	Ba CapD inh
CCC1C/C(=C/c2ccco2)C(=O)/C(=C/c2ccco2)C1 (configuration not stated)	-2.5
CCCN(CCC)C(=O)Cn1c(=O)n(CCC(=O)NCCc2ccccc2)c(=O)c2ccccc21	0.53
CCOC(=O)c1cn(-c2ccc(Cl)cc2)nc1C(F)(F)F	0.5
CCOC(=O)C1=C(C)NC2=C(C(=O)C(C(=O)OC)C(C)C2)C1c1ccccc1 (configuration not stated)	-0.43
Cc1ccc(S(=O)(=O)CCc2nc(S(=O)(=O)c3ccc(C)cc3)c(N(C)C)o2)cc1	-0.37
CC(C)(C)c1ccc(C(=O)N2CCC(C(=O)NN)CC2)cc1	11
Cn1nc(C(F)(F)F)c(/C=N/OC(=O)CCl)c1Sc1ccccc1	1.7
CC(C)(C)C1=CC2(C=C(C(C)(C)C)C1=O)Nc1cc(Br)ccc1OC2c1ccccc1 (configuration not stated)	2.2
CN1/C(=C\C=Nc2ccc(C(=O)O)cc2)C(C)(C)c2ccccc21	-3.2*
Cc1cccc(-n2sc3c(c2=S)-c2ccccc2NC3(C)C)c1C	-0.89
COc1cc(/C=C2/SC(=S)N(CC(=O)O)C2=O)cc(OC)c1OC	-1.5
COc1cc(OC)cc(C2SC(N)=C(C#N)C(N)=C2C#N)c1 (configuration not stated)	-0.59
O=C(CSC1=NS(=O)(=O)c2ccccc2N1)N1CCCC1	0.22
CN(C)c1ccc(/C=C2/SC(=S)N(CCCCC(C(=O)O)N3C(=O)/C(=C\c4ccc(N(C)C)cc4)SC3=S)C2=O)cc1 (configuration not stated)	-0.56
Cc1nn(CC(=O)NCc2ccc3c(c2)OCO3)c(=O)c2c1sc1ccccc12	0.41
CCOC(=O)c1sc2nc(C)n(CC(=O)Nc3ccc(Oc4ccccc4)cc3)c(=O)c2c1C	0.49
O=C(NN1C(=O)/C(=C\c2cccnc2)SC1=S)c1ccccc1	-1.4
CC(C)NC(=O)Cn1ncc2c1-c1ccccc1OC2	-0.46
CSC(SC)=C(C#N)c1nc2ccccc2s1	-0.64
CC1C2(C)OC(=N)C(C#N)(C(c3ccncc3)O2)C1(C#N)C#N (configuration not stated)	43
O=c1cc(O)c2sc(Nc3ccccc3)nc2[nH]1	0.055
Cc1ccc(C(=O)/C=C/N(C)C)cn1	-2.8
C=CCSc1ncc2c(=S)[nH]c(=S)[nH]c2n1	-4.6*
Cc1[nH]c(=O)c(C#N)c(C)c1Cl	0.04
COc1ccc(OC)c(Nc2nc3nonc3nc2Nc2cccc(C)c2)c1	0.3
SMILES	Ba CapD inh
COc1ccc(CCNC(=O)CSc2nc3n[nH]c(C)c3c(=N)n2-c2cc(Cl)ccc2C)cc1OC	-0.14
O=C1NC(=S)NC(=O)C1=Cc1ccc(OCc2ccc(C(=O)O)cc2)c(Br)c1	-5*
COc1ccc(S(=O)(=O)N(C)c2ccc(C(N)=O)cc2)cc1OC	0.18
Cc1cccn2cc(-c3cccc(Br)c3)nc12	52
CC1(C)CC(=O)C2=C(C1)Nc1[nH]n(-c3ccccc3)c(=O)c1C2c1ccco1 (configuration not stated)	-4.6*
CC(C)C(=O)N(c1ccc2oc(=O)sc2c1)S(=O)(=O)c1cccs1	-3
CC1(C)Cc2c(c(=S)nc(-c3ccccc3)n2CCO)CO1	-5.1*
Cn1cccc1/C=C1\CS/C(=C\c2cccn2C)C1=O	-0.27
COC(=O)/C(C#N)=C/c1ccccc1C	-4.3*
CN1/C(=C/C=N/O)C(C)(C)c2ccccc21	-1.1
Cc1ccc(S(=O)(=O)N(C)c2ccccc2)s1	-0.07
CN(C)C(=O)c1cn(-c2ccccc2)c(=O)c2ccccc12	4.7
CC(=O)Nc1ncnc2sc3c(c12)CCCC3	-8.8*
Cc1oc2c(c1C(=O)NCc1ccccc1)C(=O)c1ccccc1C2=O	-0.05
O=C(/C=C/c1ccco1)NNC(=O)OCCN1CCN(c2ccc(C(F)(F)F)cn2)CC1	-1
C[C@@H]1[C@@H](c2ccc(F)c(Br)c2)N2C=Cc3ccccc3[C@@H]2C1(C#N)C#N	11
O=C(O)C1SCCN1C(=O)c1ccc(Cl)cc1 (configuration not stated)	0.075
COc1ccccc1/C=N/NC(=O)CNc1ccccc1OC	-0.71
COC(CNC(=O)c1ccc2c(=O)n(Cc3ccco3)c(=S)[nH]c2c1)OC	-0.57
N/C(=N\OC(=O)c1ccccc1)c1ccc2c(c1)CCO2	0.64
COc1ccc(C2CCCCC2)cc1	0.46
O=C(O)c1cc2ccc(O)cc2oc1=O	90
CCc1nc(C)ccc1OCC(=O)O	-5*
CC(C)S(=O)(=O)C1=NSC2=NC(=O)/C(=C\c3ccco3)C(=N)N21	-3.8*
O=C1Nc2ccc(Br)cc2/C1=N/N1C(=O)C(O)=CC1(O)c1ccccc1 (configuration not stated)	-4.1*
SMILES	Ba CapD inh
O=C(O)CCCc1ccc2c(c1)OCO2	-0.58
CC1(C)OC(=O)C(=Cc2cccs2)C(=O)O1	-0.63
Cc1ccc2nc(SCC(=O)N3CC4(C)CC3CC(C)(C)C4)[nH]c2c1 (configuration not stated)	0.73
O=C(O)COc1ccccc1/C=C1/SC(=S)N(c2cccnc2)C1=O	-4*
O=C(O)c1c(F)cccc1I	-2.9*
CC(=O)Nc1ccc(N/C(C)=C/C(=O)c2cccnc2)cc1	-4.1*
O=C(Cn1ncc2ccccc21)N1CCc2ccccc2C1	-0.93
COc1cc(C2C(C(=O)Nc3cccc(F)c3)=C(C)NC3=C2C(=O)CC(c2ccccc2)C3)ccc1O (configuration not stated)	12
CCC(C)(C)c1ccc(S(=O)(=O)NC(C(=O)OC(C)(C)C)c2ccccc2)cc1 (configuration not stated)	0.28
CSC(=CC(=O)c1ccccc1F)SC	-4.1*
CC1=NN(c2ccc(C(=O)O)cc2)C(=O)C1	-0.03
